Laboratory results reported in PubChem BioAssay AID1159580 (chemical genetic matrix, 2015).
Screen size: about 5,500 compounds; about 2,000 (36%) were called active. About 18% were inconclusive and are not listed. Rule as the data show it: active = normalized growth mostly below about 0.91 (no sharp cut-off); inconclusive = no clear call, values can overlap the other calls; inactive = mostly above about 0.92. Some of the results follow.

Test: chemical genetic growth profiling, strain panel (AID 1159580);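 also: tested at 20 µM; growth read once vehicle control cultures reached saturation at 30 °C; 1 = growth at the plate median or of vehicle wells; lower values mean less growth of the strain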
Conditions: growth OD

Measured: normalized growth

CC(=O)OCC(CCn1cnc2cnc(N)nc21)COC(C)=O
inactive: S. cerevisiae deletion strains, locus YJR075W, strain HOC1, active compounds read low 0.991 | S. cerevisiae deletion strains, locus YKL009W, strain mrt4, active compounds read low 0.973 | S. cerevisiae deletion strains, locus YKL068W, active compounds read low 0.977 | S. cerevisiae deletion strains, locus YKL085W, strain MDH1 (second series), active compounds read low 0.971 | S. cerevisiae deletion strains, locus YKL085W, strain MDH1, active compounds read low 0.971 | S. cerevisiae deletion strains, locus YKL160W, strain elf1, active compounds read low 0.981 | S. cerevisiae deletion strains, locus YKL190W, strain CNB1, active compounds read low 0.989 | S. cerevisiae deletion strains, locus YKR001C, strain vps1, active compounds read low 0.986 | S. cerevisiae deletion strains, locus YKR026C, strain gcn3, active compounds read low 0.991 | S. cerevisiae deletion strains, locus YKR091W, strain srl3, active compounds read low 0.989 | S. cerevisiae deletion strains, locus YLL001W, strain dnm1, active compounds read low 0.986 | S. cerevisiae deletion strains, locus YLL026W, active compounds read low 0.987 | S. cerevisiae deletion strains, locus YLL041C, strain sdh2, active compounds read low 0.99 | S. cerevisiae deletion strains, locus YLR027C, strain aat2, active compounds read low 0.97 | S. cerevisiae deletion strains, locus YLR039C, strain RIC1, active compounds read low 0.955 | S. cerevisiae deletion strains, locus YLR058C, strain SHM2, active compounds read low 0.977 | S. cerevisiae deletion strains, locus YLR102C, strain apc9, active compounds read low 0.963 | S. cerevisiae deletion strains, locus YLR113W, strain HOG1, active compounds read low 0.966 | S. cerevisiae deletion strains, locus YLR221C, strain rsa3, active compounds read low 1 | S. cerevisiae deletion strains, locus YLR258W, strain gsy2, active compounds read low 0.992 | S. cerevisiae deletion strains, locus YLR262C, strain YPT6 (second series), active compounds read low 0.985 | S. cerevisiae deletion strains, locus YLR262C, strain YPT6, active compounds read low 0.96 | S. cerevisiae deletion strains, locus YLR268W, strain sec22, active compounds read low 0.964 | S. cerevisiae deletion strains, locus YLR320W, strain mms22, active compounds read low 1.01 | S. cerevisiae deletion strains, locus YLR330W, strain CHS5, active compounds read low 0.986 | S. cerevisiae deletion strains, locus YLR342W, strain FKS1 (second series), active compounds read low 1.03 | S. cerevisiae deletion strains, locus YLR342W, strain FKS1, active compounds read low 0.989 | S. cerevisiae deletion strains, locus YLR357W, strain rsc2, active compounds read low 0.969 | S. cerevisiae deletion strains, locus YLR370C, strain arc18, active compounds read low 0.994 | S. cerevisiae deletion strains, locus YLR371W, strain rom2, active compounds read low 0.955 | S. cerevisiae deletion strains, locus YLR384C, strain iki3, active compounds read low 0.974 | S. cerevisiae deletion strains, locus YLR418C, strain cdc73, active compounds read low 0.982 | S. cerevisiae deletion strains, locus YML016C, strain PPZ1, active compounds read low 0.981 | S. cerevisiae deletion strains, locus YML032C, strain rad52, active compounds read low 0.975 | S. cerevisiae deletion strains, locus YML120C, strain ndi1, active compounds read low 0.989 | S. cerevisiae deletion strains, locus YML124C, strain tub3, active compounds read low 0.973 | S. cerevisiae deletion strains, locus YMR058W, strain fet3, active compounds read low 0.988 | S. cerevisiae deletion strains, locus YMR078C, strain ctf18, active compounds read low 0.972 | S. cerevisiae deletion strains, locus YMR125W, strain sto1, active compounds read low 0.986 | S. cerevisiae deletion strains, locus YMR129W, active compounds read low 0.986 | S. cerevisiae deletion strains, locus YMR205C, strain PFK2, active compounds read low 0.992 | S. cerevisiae deletion strains, locus YMR223W, strain ubp8, active compounds read low 0.988 | S. cerevisiae deletion strains, locus YMR231W, strain pep5, active compounds read low 0.986 | S. cerevisiae deletion strains, locus YMR263W, strain SAP30, active compounds read low 0.993 | S. cerevisiae deletion strains, locus YMR307W, strain GAS1, active compounds read low 0.957 | S. cerevisiae deletion strains, locus YNL067W, strain RPL9B, active compounds read low 1 | S. cerevisiae deletion strains, locus YNL071W, strain lat1, active compounds read low 0.995 | S. cerevisiae deletion strains, locus YNL128W, strain TEP1, active compounds read low 0.992 | S. cerevisiae deletion strains, locus YNL153C, strain GIM3, active compounds read low 0.996 | S. cerevisiae deletion strains, locus YNL183C, strain NPR1, active compounds read low 0.959 | S. cerevisiae deletion strains, locus YNL209W, strain ssb2, active compounds read low 0.994 | S. cerevisiae deletion strains, locus YNL233W, strain BNI4, active compounds read low 0.99 | S. cerevisiae deletion strains, locus YNL248C, strain rpa49, active compounds read low 0.991 | S. cerevisiae deletion strains, locus YNL250W, strain rad50, active compounds read low 0.971 | S. cerevisiae deletion strains, locus YNL271C, strain bni1, active compounds read low 0.956 | S. cerevisiae deletion strains, locus YNL298W, strain CLA4, active compounds read low 0.946 | S. cerevisiae deletion strains, locus YNL307C, strain MCK1, active compounds read low 0.99 | S. cerevisiae deletion strains, locus YNL322C, strain KRE1 (second series), active compounds read low 0.995 | S. cerevisiae deletion strains, locus YNL322C, strain KRE1, active compounds read low 0.99 | S. cerevisiae deletion strains, locus YNR049C, strain mso1, active compounds read low 0.983 | S. cerevisiae deletion strains, locus YNR052C, strain pop2, active compounds read low 0.967 | S. cerevisiae deletion strains, locus YOL006C, strain TOP1, active compounds read low 0.955 | S. cerevisiae deletion strains, locus YOL012C, strain htz1 0.703 | S. cerevisiae deletion strains, locus YOL147C, strain pex11, active compounds read low 0.969 | S. cerevisiae deletion strains, locus YOR001W, strain rrp6, active compounds read low 0.974 | S. cerevisiae deletion strains, locus YOR061W, strain CKA2, active compounds read low 0.966 | S. cerevisiae deletion strains, locus YOR069W, strain VPS5, active compounds read low 0.982 | S. cerevisiae deletion strains, locus YOR070C, strain gyp1, active compounds read low 0.996 | S. cerevisiae deletion strains, locus YOR080W, strain dia2, active compounds read low 0.975 | S. cerevisiae deletion strains, locus YOR083W, strain WHI5, active compounds read low 0.987 | S. cerevisiae deletion strains, locus YOR106W, strain vam3, active compounds read low 0.982 | S. cerevisiae deletion strains, locus YOR136W, strain idh2, active compounds read low 0.959 | S. cerevisiae deletion strains, locus YOR144C, strain elg1, active compounds read low 0.958 | S. cerevisiae deletion strains, locus YOR184W, strain ser1, active compounds read low 0.966 | S. cerevisiae deletion strains, locus YOR231W, strain MKK1, active compounds read low 0.991 | S. cerevisiae deletion strains, locus YOR265W, strain rbl2, active compounds read low 0.98 | S. cerevisiae deletion strains, locus YOR270C, strain vph1, active compounds read low 1 | S. cerevisiae deletion strains, locus YOR290C, strain snf2, active compounds read low 1.01 | S. cerevisiae deletion strains, locus YOR316C, strain cot1, active compounds read low 0.958 | S. cerevisiae deletion strains, locus YPL051W, strain arl3, active compounds read low 0.984 | S. cerevisiae deletion strains, locus YPL055C, strain LGE1, active compounds read low 0.992 | S. cerevisiae deletion strains, locus YPL078C, strain atp4, active compounds read low 0.976 | S. cerevisiae deletion strains, locus YPL106C, strain sse1, active compounds read low 0.973 | S. cerevisiae deletion strains, locus YPL240C, strain hsp82, active compounds read low 0.973 | S. cerevisiae deletion strains, locus YPL241C, strain CIN2, active compounds read low 0.993 | S. cerevisiae deletion strains, locus YPL256C, strain CLN2, active compounds read low 0.958 | S. cerevisiae deletion strains, locus YPR119W, strain clb2, active compounds read low 0.974 | S. cerevisiae deletion strains, locus YPR141C, strain kar3, active compounds read low 0.943 | S. cerevisiae deletion strains, locus YPR163C, strain tif3, active compounds read low 0.966 | S. cerevisiae deletion strains, locus YPR167C, strain met16, active compounds read low 0.962 | S. cerevisiae deletion strains, strain wtn01, active compounds read low 0.965 | S. cerevisiae strains, strain wild type, active compounds read low 0.994
